From PubChem BioAssay (NCATS)
Results filed as inconclusive are left out. Active and inactive are the calls of the source. The call rests on the fitted dose curve; in most records, active means well fitted curve in the direction sought with a large enough effect; inconclusive means small, poorly fitted or top-dose-only effect, or another doubt; inactive means no such curve, though single readings can be large; an effect the other way counts as inactive or inconclusive.

Assays:
W2 = experiment: qHTS profiling for inhibitors of Plasmodium falciparum proliferation (AID 504749);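 further: 0% = DMSO vehicle and full inhibition = artemisinin control; nearly all actives have a fitted effect of over 60% in size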; details: P. falciparum in erythrocytes, SYBR Green DNA, 72 h; series mostly up to 28.7 µM
Outline: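 Quantitative HTS: compounds pinned into medium, infected erythrocytes added (0.3% parasitemia, 2.5% hematocrit), 72 h culture at 37 C under 5% CO2. Saponin/Triton lysis with SYBR Green I, overnight RT, then fluorescence read.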

CRL-7250 = normal cell line; experiment: Cytotoxic Profiling of Annotated Libraries Using Quantitative High-Throughput Screening (AID 1296008); details: Five cell lines viability, CellTiter-Glo ATP luminescence, 48-72 h; max response: stronger effect = lower value; further: nearly all actives have a fitted effect of over 60% in size; on max response: on the % scale 0 is the no-effect control and ±100 the full control effect
Outline: (§1)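 Compounds were pin-transferred onto cells and incubated 48 or 72 hr at 37 degree Celsius, 95% humidity. CellTiter-Glo was added, plates sat 10 min at room temperature, then ATP-coupled luminescence was imaged as the viability read-out.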

HEK293 = experiment: as above; details: Five cell lines viability, CellTiter-Glo ATP luminescence, 48-72 h; max response: stronger effect = lower value
Outline: as §1

HaCat = experiment: as above; details: Five cell lines viability, CellTiter-Glo ATP luminescence, 48-72 h; max response: stronger effect = lower value
Outline: as §1

KB-3-1 = experiment: as above; details: Five cell lines viability, CellTiter-Glo ATP luminescence, 48-72 h; max response: stronger effect = lower value
Outline: as §1

NIH3T3 = experiment: as above; details: Five cell lines viability, CellTiter-Glo ATP luminescence, 48-72 h; max response: stronger effect = lower value
Outline: as §1

MCC-13 = experiment: qHTS assay to identify novel small-molecules to repurpose for Merkel cell carcinoma treatment (AID 1296009); details: MCC and control cell lines, CellTiter-Glo viability, 72 h; series mostly up to 46 µM; further: on the % scale 0 is the no-effect control and ±100 the full control effect; nearly all actives have a fitted effect of over 60% in size
Outline: (§2)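 Viability readout: ATP luminescence (CellTiter-Glo) after 72 hr drug exposure at 37 degree celsius. Dose-response format was 8 points for NPC and 11 points for MIPE; data normalized to in-plate controls.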

MCC-26 = experiment: as above; details: MCC and control cell lines, CellTiter-Glo viability, 72 h; series mostly up to 46 µM
Outline: as §2

MKL-1 = experiment: as above; details: MCC and control cell lines, CellTiter-Glo viability, 72 h; series mostly up to 46 µM
Outline: as §2

MKL-2 = experiment: as above; details: MCC and control cell lines, CellTiter-Glo viability, 72 h; series mostly up to 46 µM
Outline: as §2

UISO = experiment: as above; details: MCC and control cell lines, CellTiter-Glo viability, 72 h; series mostly up to 46 µM
Outline: as §2

WaGa = experiment: as above; details: MCC and control cell lines, CellTiter-Glo viability, 72 h; series mostly up to 46 µM
Outline: as §2

C33A = experiment: Primary qHTS to identify gynecologic anti-cancer compounds using libraries of approved drugs and bioactive compounds (AID 1345084); details: Gynecologic cancer cell panel viability, ATPlite luminescence, 48 h; series mostly up to 57.5 µM; further: on the % scale 0 is the no-effect control and ±100 the full control effect; nearly all actives have a fitted effect of over 55% in size
Outline: (§3)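 Cell viability after 48 h drug treatment, ATPlite luminescence readout; five doses.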

CASKI = experiment: as above; details: Gynecologic cancer cell panel viability, ATPlite luminescence, 48 h; series mostly up to 57.5 µM
Outline: as §3

Es-2 = experiment: as above; details: Gynecologic cancer cell panel viability, ATPlite luminescence, 48 h; series mostly up to 57.5 µM
Outline: as §3

HeLa = experiment: as above; details: Gynecologic cancer cell panel viability, ATPlite luminescence, 48 h; series mostly up to 57.5 µM
Outline: as §3

CAOV3 = experiment: as above; details: Gynecologic cancer cell panel viability, ATPlite luminescence, 48 h; series mostly up to 57.5 µM
Outline: as §3

O=C(O)C(Cc1cc(I)c(O)c(I)c1)c1ccccc1 (stereo not given)
inactive: Potency (W2) | max response (CRL-7250) -5.72% | max response (HEK293) 1.09% | max response (HaCat) -3.38% | max response (KB-3-1) -19.5% | max response (NIH3T3) -19.3% | Potency (MCC-13) | Potency (MCC-26) | Potency (MKL-1) | Potency (MKL-2) | Potency (UISO) | Potency (WaGa) | Potency (C33A) | Potency (CASKI) | Potency (Es-2) | Potency (HeLa)

N[C@H](C(=O)O)[C@@H](O)c1ccc(O)c(O)c1
inactive: outcome (CRL-7250) | max response (HEK293) -0.734% | max response (HaCat) 1.85% | max response (KB-3-1) -1.88% | max response (NIH3T3) 0.856% | Potency (MCC-13) | Potency (MCC-26) | Potency (MKL-1) | Potency (MKL-2) | Potency (UISO) | Potency (WaGa) | Potency (C33A) | Potency (CASKI) | Potency (Es-2) | Potency (HeLa)

CC(=O)NC(=O)c1ccccc1O
inactive: Potency (W2) | max response (CRL-7250) -3.82% | max response (HEK293) -1.84% | max response (HaCat) -6.77% | max response (KB-3-1) -3.04% | max response (NIH3T3) 0.511% | Potency (MCC-13) | Potency (MCC-26) | Potency (MKL-1) | Potency (MKL-2) | Potency (UISO) | Potency (WaGa) | Potency (C33A) | Potency (CAOV3) | Potency (CASKI) | Potency (Es-2) | Potency (HeLa)

Cl/C(=C\n1cncn1)c1ccc(Cl)cc1Cl
inactive: Potency (W2) | outcome (CRL-7250) | max response (HEK293) -2.88% | max response (HaCat) -4.78% | max response (KB-3-1) 25.3% | max response (NIH3T3) 0.11% | Potency (MCC-13) | Potency (MCC-26) | Potency (MKL-1) | Potency (MKL-2) | Potency (UISO) | Potency (WaGa) | Potency (C33A) | Potency (CAOV3) | Potency (CASKI) | Potency (Es-2)

NC(=S)N/N=C/c1cccnc1
inactive: max response (CRL-7250) -6.1% | max response (HEK293) -29.1% | max response (HaCat) 1.46% | max response (KB-3-1) 2.69% | max response (NIH3T3) 1.77% | Potency (MCC-13) | Potency (MKL-1) | Potency (MKL-2) | Potency (UISO) | Potency (WaGa) | Potency (C33A) | Potency (CAOV3) | Potency (CASKI) | Potency (Es-2) | Potency (HeLa)

FC1(F)C(F)(F)C(F)(F)C2(F)C(F)(F)C(F)(F)C(F)(F)C(F)(F)C2(F)C1(F)F (stereo not given)
inactive: Potency (W2) | max response (CRL-7250) 4.26% | max response (HEK293) 3.06% | max response (HaCat) 0.333% | max response (KB-3-1) 4.98% | max response (NIH3T3) 1.4% | Potency (MCC-13) | Potency (MKL-1) | Potency (MKL-2) | Potency (UISO) | Potency (WaGa) | Potency (C33A) | Potency (CAOV3) | Potency (CASKI) | Potency (Es-2) | Potency (HeLa)

CCCCCCCCCCCCCC(=O)OC(C)C
inactive: Potency (W2) | max response (CRL-7250) -4.95% | max response (HEK293) -0.105% | max response (HaCat) -4.71% | max response (KB-3-1) -19% | max response (NIH3T3) 2.35% | Potency (MCC-13) | Potency (MCC-26) | Potency (MKL-1) | Potency (MKL-2) | Potency (UISO) | Potency (WaGa) | Potency (C33A) | Potency (CASKI) | Potency (Es-2) | Potency (HeLa)

CCNC(=O)NCc1cccc(Cl)c1
inactive: Potency (W2) | outcome (CRL-7250) | max response (HEK293) 4.87% | max response (HaCat) -5.45% | max response (KB-3-1) 2.4% | max response (NIH3T3) 0.416% | Potency (MCC-13) | Potency (MCC-26) | Potency (MKL-1) | Potency (MKL-2) | Potency (UISO) | Potency (WaGa) | Potency (C33A) | Potency (CAOV3) | Potency (CASKI) | Potency (Es-2) | Potency (HeLa)

CCCCNC(=O)NS(=O)(=O)c1ccc(N)cc1
inactive: Potency (W2) | max response (CRL-7250) -16.6% | max response (HEK293) 2.1% | max response (HaCat) 3.3% | max response (KB-3-1) 10% | max response (NIH3T3) -1.55% | Potency (MCC-13) | Potency (MCC-26) | Potency (MKL-1) | Potency (MKL-2) | Potency (UISO) | Potency (WaGa) | Potency (C33A) | Potency (CAOV3) | Potency (CASKI) | Potency (Es-2) | Potency (HeLa)

COP(=O)(OC)OC(c1ccc(Cl)cc1)P(=O)(OC)OC (stereo not given)
inactive: Potency (W2) | max response (CRL-7250) -8.32% | max response (HEK293) -64.4% | max response (HaCat) -2.94% | max response (KB-3-1) 0.95% | max response (NIH3T3) -38.8% | Potency (MCC-13) | Potency (MKL-1) | Potency (MKL-2) | Potency (UISO) | Potency (WaGa) | Potency (C33A) | Potency (CAOV3) | Potency (CASKI) | Potency (Es-2) | Potency (HeLa)

CC1=C(C(=O)O)N2C(=O)[C@@H](NC(=O)[C@H](N)c3ccccc3)[C@H]2SC1
inactive: Potency (W2) | max response (CRL-7250) -2.3% | max response (HEK293) -2.48% | max response (HaCat) 2.08% | max response (KB-3-1) 11.5% | max response (NIH3T3) 1.34% | Potency (MCC-13) | Potency (MCC-26) | Potency (MKL-1) | Potency (MKL-2) | Potency (UISO) | Potency (WaGa) | Potency (C33A) | Potency (CAOV3) | Potency (CASKI) | Potency (Es-2) | Potency (HeLa)

Cc1c(-c2ccccc2)oc2c(C(=O)OCCN3CCCCC3)cccc2c1=O
inactive: Potency (W2) | max response (CRL-7250) -1.78% | max response (HEK293) -20.2% | max response (HaCat) 3.56% | max response (KB-3-1) -3.83% | max response (NIH3T3) 3.38% | Potency (MCC-13) | Potency (MKL-1) | Potency (MKL-2) | Potency (UISO) | Potency (WaGa) | Potency (C33A) | Potency (CAOV3) | Potency (CASKI) | Potency (Es-2) | Potency (HeLa)

CC(=O)Nc1ncc([N+](=O)[O-])s1
inactive: Potency (W2) | max response (CRL-7250) 2.19% | max response (HEK293) 0.687% | max response (HaCat) 4.2% | max response (KB-3-1) 1.85% | max response (NIH3T3) 4.2% | Potency (MCC-13) | Potency (MCC-26) | Potency (MKL-1) | Potency (MKL-2) | Potency (UISO) | Potency (WaGa) | Potency (C33A) | Potency (CASKI) | Potency (Es-2) | Potency (HeLa)
